Reference: PubChem BioAssay AID1159580 (chemical genetic matrix, 2015)
Hit rate of the full screen: of about 5,500 compounds, about 2,000 (36%) were called active. Roughly 18% stayed inconclusive and do not appear here. Some of the results follow. A number with no mark means an inactive call. Cut-off read from the data, not from the text of the source: active = normalized growth mostly below about 0.91 (no sharp cut-off); inconclusive = no clear call, values can overlap the other calls; inactive = mostly above about 0.92.

Assay: chemical genetic growth profiling, strain panel (AID 1159580);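 note: tested at 20 µM; growth read once vehicle control cultures reached saturation at 30 °C; 1 = growth at the plate median or of vehicle wells; lower values mean less growth of the strain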
Conditions: S. cerevisiae deletion strains, growth OD
[1] = locus YAL040C, strain CLN3, active compounds read low
[2] = locus YCL061C, strain MRC1 (second series), active compounds read low
[3] = locus YDR150W, strain NUM1, active compounds read low
[4] = locus YDR363W, strain ESC2, active compounds read low
[5] = locus YER002W, strain NOP16, active compounds read low
[6] = locus YGR078C, strain PAC10, active compounds read low
[7] = locus YGR229C, strain SMI1, active compounds read low
[8] = locus YJR075W, strain HOC1, active compounds read low
[9] = locus YNL175C, strain NOP13, active compounds read low
[10] = locus YNL197C, strain WHI3, active compounds read low
[11] = locus YNL224C, strain SQS1, active compounds read low
[12] = locus YOR083W, strain WHI5 (second series), active compounds read low
[13] = locus YPL241C, strain CIN2, active compounds read low
[14] = locus YNL153C, strain GIM3, active compounds read low
[15] = locus YBL105C, strain PKC1, active compounds read low
[16] = locus YBR135W, strain CKS1, active compounds read low
[17] = locus YBR136W, strain MEC1, active compounds read low
[18] = locus YBR160W, strain CDC28, active compounds read low
[19] = locus YDL017W, strain CDC7, active compounds read low
[20] = locus YDL028C, strain MPS1, active compounds read low
[21] = locus YDL108W, strain KIN28, active compounds read low
[22] = locus YDL214C, strain PRR2, active compounds read low
[23] = locus YDR052C, strain DBF4, active compounds read low
[24] = locus YDR226W, strain ADK1, active compounds read low
[25] = locus YDR477W, strain SNF1, active compounds read low
[26] = locus YER123W, strain YCK3, active compounds read low
[27] = locus YER133W, strain GLC7, active compounds read low
[28] = locus YFR003C, strain YPI1, active compounds read low
[29] = locus YFR019W, strain FAB1, active compounds read low
[30] = locus YFR028C, strain CDC14, active compounds read low
[31] = locus YGR040W, strain KSS1, active compounds read low
[32] = locus YGR052W, strain FMP48, active compounds read low
[33] = locus YGR092W, strain DBF2, active compounds read low
[34] = locus YHR030C, strain SLT2, active compounds read low
[35] = locus YHR079C, strain IRE1, active compounds read low
[36] = locus YHR082C, strain KSP1, active compounds read low
[37] = locus YHR205W, strain SCH9, active compounds read low
[38] = locus YIL147C, strain SLN1, active compounds read low
[39] = locus YJL095W, strain BCK1, active compounds read low
[40] = locus YJL128C, strain PBS2, active compounds read low
[41] = locus YJL157C, strain FAR1, active compounds read low
[42] = locus YJR016C, strain ILV3, active compounds read low
[43] = locus YJR066W, strain TOR1 (second series), active compounds read low
[44] = locus YJR066W, strain TOR1, active compounds read low
[45] = locus YKL048C, strain ELM1, active compounds read low
[46] = locus YKL067W, strain YNK1, active compounds read low
[47] = locus YKL101W, strain HSL1, active compounds read low
[48] = locus YKL203C, strain TOR2, active compounds read low
[49] = locus YLR113W, strain HOG1, active compounds read low
[50] = locus YLR133W, strain CKI1, active compounds read low
[51] = locus YLR403W, strain SFP1, active compounds read low
[52] = locus YML070W, strain DAK1, active compounds read low
[53] = locus YMR205C, strain PFK2 (second series), active compounds read low
[54] = locus YNL006W, strain LST8, active compounds read low
[55] = locus YNL020C, strain ARK1, active compounds read low
[56] = locus YNL183C, strain NPR1, active compounds read low
[57] = locus YNL207W, strain RIO2, active compounds read low
[58] = locus YNL307C, strain MCK1 (second series), active compounds read low
[59] = locus YOL136C, strain PFK27, active compounds read low
[60] = locus YOR061W, strain CKA2, active compounds read low
[61] = locus YOR119C, strain RIO1, active compounds read low
[62] = locus YOR231W, strain MKK1, active compounds read low
[63] = locus YPL031C, strain PHO85, active compounds read low
[64] = locus YPL153C, strain RAD53, active compounds read low
[65] = locus YPL204W, strain HRR25, active compounds read low
[66] = locus YPL209C, strain IPL1, active compounds read low
[67] = locus YPL256C, strain CLN2, active compounds read low
[68] = locus YPR106W, strain ISR1, active compounds read low
[69] = locus YPR111W, strain DBF20, active compounds read low
[70] = strain NNK1, active compounds read low

With `Clc1ccc(N2CCN(Cc3c[nH]c4ncccc34)CC2)cc1` the normalized growth [1] was 1.08, the normalized growth [2] was 0.969 and the normalized growth [3] was 0.965. It also gave a normalized growth [4] of 0.907, a normalized growth [5] of 0.968 and a normalized growth [6] of 0.975. The normalized growth [7] was 0.748 (active), the normalized growth [8] was 0.929 and the normalized growth [9] was 0.969. For the same compound, the normalized growth [10] was 0.974, the normalized growth [11] was 0.987 and the normalized growth [12] was 0.925. For the same compound, the normalized growth (locus YPL055C, strain LGE1, active compounds read low) was 0.92 and the normalized growth [13] was 0.992.
With `Ic1ccc(N2CCN(Cc3c[nH]c4ncccc34)CC2)cc1` the normalized growth [1] was 1, the normalized growth [2] was 0.919 (active) and the normalized growth [3] was 0.914 (active). The normalized growth [4] was 0.956, the normalized growth [5] was 1.06 and the normalized growth [6] was 0.851 (active). For the same compound, the normalized growth (locus YMR307W, strain GAS1, active compounds read low) was 1.01, the normalized growth [9] was 1.01 and the normalized growth [10] was 1.01. For the same compound, the normalized growth [11] was 1.06 and the normalized growth [12] was 0.809 (active).
For `OC1(c2ccc(Cl)cc2)CCN(Cc2c[nH]c3ccccc23)CC1`, the normalized growth (locus YAL013W, strain DEP1, active compounds read low) was 1.01, the normalized growth [1] was 1 and the normalized growth [2] was 0.999. For the same compound, the normalized growth [4] was 0.974, the normalized growth [5] was 1.03 and the normalized growth [6] was 1.02. It also gave a normalized growth [7] of 0.979, a normalized growth [8] of 1.01 and a normalized growth [14] of 1. For the same compound, the normalized growth [9] was 1.02, the normalized growth [10] was 1.02 and the normalized growth [11] was 1.03. For the same compound, the normalized growth (locus YNL322C, strain KRE1, active compounds read low) was 0.993 and the normalized growth [12] was 1.01.
Work on `COCc1nc2c([nH]1)c(=O)n(C)c(=O)n2CC(C)C` yielded a normalized growth [1] of 0.991, a normalized growth [2] of 1 and a normalized growth [3] of 1. For the same compound, the normalized growth [4] was 0.997, the normalized growth [5] was 1.02 and the normalized growth [6] was 1.01. The normalized growth [7] was 0.993, the normalized growth [8] was 0.994 and the normalized growth [14] was 1.01. For the same compound, the normalized growth [9] was 0.999, the normalized growth [10] was 1.01 and the normalized growth [11] was 1. For the same compound, the normalized growth [12] was 1.01 and the normalized growth [13] was 1.01.
With `O=c1c(Sc2ccc(Cl)cc2)c(Sc2ccc(Cl)cc2)c1=O` the normalized growth [15] was 0.984, the normalized growth [16] was 0.961 and the normalized growth [17] was 0.978. For the same compound, the normalized growth [18] was 0.973, the normalized growth [19] was 0.985 and the normalized growth [20] was 0.973. The normalized growth [21] was 0.967, the normalized growth [22] was 0.104 (active) and the normalized growth [23] was 0.977. The normalized growth [24] was 0.971, the normalized growth [25] was 0.136 (active) and the normalized growth [26] was 0.0987 (active). For the same compound, the normalized growth [27] was 0.108 (active), the normalized growth [28] was 0.979 and the normalized growth [29] was 0.091 (active). For the same compound, the normalized growth [30] was 0.968, the normalized growth [31] was 0.158 (active) and the normalized growth [32] was 0.135 (active). For the same compound, the normalized growth [33] was 0.386 (active), the normalized growth [34] was 0.128 (active) and the normalized growth [35] was 0.113 (active). The normalized growth [36] was 0.128 (active), the normalized growth [37] was 0.121 (active) and the normalized growth [38] was 0.971. For the same compound, the normalized growth [39] was 0.128 (active), the normalized growth [40] was 0.971 and the normalized growth [41] was 0.0972 (active). The normalized growth [42] was 0.974, the normalized growth [43] was 0.0937 (active) and the normalized growth [44] was 0.124 (active). The normalized growth [45] was 0.6 (active), the normalized growth [46] was 0.115 (active) and the normalized growth [47] was 0.39 (active). The normalized growth [48] was 0.432 (active), the normalized growth [49] was 0.175 (active) and the normalized growth [50] was 0.147 (active). The normalized growth [51] was 0.154 (active), the normalized growth [52] was 0.0995 (active) and the normalized growth [53] was 0.241 (active). For the same compound, the normalized growth [54] was 0.45 (active), the normalized growth [55] was 0.196 (active) and the normalized growth [56] was 0.114 (active). For the same compound, the normalized growth [57] was 0.973, the normalized growth [58] was 0.261 (active) and the normalized growth [59] was 0.0906 (active). For the same compound, the normalized growth [60] was 0.266 (active), the normalized growth [61] was 0.485 (active) and the normalized growth [62] was 0.142 (active). For the same compound, the normalized growth [63] was 0.103 (active), the normalized growth [64] was 0.104 (active) and the normalized growth [65] was 0.109 (active). The normalized growth [66] was 0.985, the normalized growth [67] was 0.154 (active) and the normalized growth [68] was 0.978. For the same compound, the normalized growth [69] was 0.962 and the normalized growth [70] was 0.98.
In the case of `Cc1ccc(Sc2c(Sc3ccc(C)cc3)c(=O)c2=O)cc1`, the normalized growth (locus YAR019C, strain CDC15, active compounds read low) is reported as 0.898, the normalized growth [15] is reported as 0.982 and the normalized growth [16] is reported as 0.961. The normalized growth [17] was 0.968, the normalized growth [18] was 0.958 and the normalized growth [19] was 0.971. The normalized growth [20] was 0.961, the normalized growth (locus YDL101C, strain DUN1, active compounds read low) was 0.915 and the normalized growth [21] was 0.964. The normalized growth (locus YDL132W, strain cdc53, active compounds read low) was 0.936, the normalized growth [22] was 0.184 (active) and the normalized growth [23] was 0.974. For the same compound, the normalized growth [24] was 0.968, the normalized growth [25] was 0.226 (active) and the normalized growth [26] was 0.14 (active). For the same compound, the normalized growth [27] was 0.237 (active), the normalized growth (locus YFL009W, strain cdc4, active compounds read low) was 0.946 and the normalized growth [28] was 0.969. The normalized growth [29] was 0.128 (active), the normalized growth [30] was 0.958 and the normalized growth [31] was 0.285 (active). For the same compound, the normalized growth [32] was 0.228 (active), the normalized growth [33] was 0.427 (active) and the normalized growth [34] was 0.132 (active). The normalized growth [35] was 0.171 (active), the normalized growth [36] was 0.155 (active) and the normalized growth [37] was 0.0561 (active). For the same compound, the normalized growth [38] was 0.964, the normalized growth [39] was 0.172 (active) and the normalized growth [40] was 0.949. For the same compound, the normalized growth [41] was 0.168 (active), the normalized growth [42] was 0.976 and the normalized growth [43] was 0.135 (active). The normalized growth [44] was 0.129 (active), the normalized growth [45] was 0.599 (active) and the normalized growth [46] was 0.287 (active). For the same compound, the normalized growth [47] was 0.447 (active), the normalized growth (locus YKL193C, strain SDS22, active compounds read low) was 0.948 and the normalized growth [48] was 0.551 (active). For the same compound, the normalized growth [49] was 0.186 (active), the normalized growth [50] was 0.267 (active) and the normalized growth [51] was 0.161 (active). The normalized growth [52] was 0.135 (active), the normalized growth (locus YMR001C, strain CDC5, active compounds read low) was 0.952 and the normalized growth [53] was 0.486 (active). For the same compound, the normalized growth (locus YMR277W, strain FCP1, active compounds read low) was 0.882, the normalized growth [54] was 0.949 and the normalized growth [55] was 0.319 (active). For the same compound, the normalized growth (locus YNL161W, strain CBK1, active compounds read low) was 0.966, the normalized growth [56] was 0.173 (active) and the normalized growth [57] was 0.973. For the same compound, the normalized growth [58] was 0.267 (active), the normalized growth [59] was 0.118 (active) and the normalized growth [60] was 0.427 (active). The normalized growth [61] was 0.636 (active), the normalized growth [62] was 0.224 (active) and the normalized growth (locus YOR329C, strain SCD5, active compounds read low) was 0.978. The normalized growth [63] was 0.144 (active), the normalized growth [64] was 0.178 (active) and the normalized growth [65] was 0.197 (active). For the same compound, the normalized growth [66] was 0.965, the normalized growth [67] was 0.172 (active) and the normalized growth (locus YPR025C, strain CCL1, active compounds read low) was 0.957. The normalized growth [68] was 0.967, the normalized growth [69] was 0.952 and the normalized growth [70] was 0.963. The normalized growth (strain TSCII, active compounds read low) was 0.914.
